Results as given in PubChem BioAssay AID1159580 (chemical genetic matrix, 2015).
Where “and” joins values, the source holds several entries; their conditions need not be identical. Equal values may be shown once. In all, about 5,500 compounds went through this assay and about 2,000 (36%) were called active. Inconclusive results (about 18%) are left out. Cut-off read from the data, not from the text of the source: active = normalized growth mostly below about 0.91 (no sharp cut-off); inconclusive = no clear call, values can overlap the other calls; inactive = mostly above about 0.92. This is one part of the list.

Assay: chemical genetic growth profiling, strain panel (AID 1159580);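 note: tested at 20 µM; growth read once vehicle control cultures reached saturation at 30 °C; 1 = growth at the plate median or of vehicle wells; lower values mean less growth of the strain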
Settings: S. cerevisiae deletion strains, growth OD

Measured: normalized growth

COc1cc(C(C)=O)cc(OC)c1O
inactive: locus YAL013W, strain DEP1, stronger effect = lower value 0.991 | locus YAL021C, strain ccr4, stronger effect = lower value 1.04 | locus YAL026C, strain drs2, stronger effect = lower value 1.03 | locus YAL030W, strain snc1, stronger effect = lower value 1.01 | locus YBL061C, strain skt5, stronger effect = lower value 1.03 | locus YBR009C, strain hhf1, stronger effect = lower value 1.04 | locus YBR021W, strain FUR4, stronger effect = lower value 1.01 | locus YBR023C, strain chs3, stronger effect = lower value 1.03 | locus YBR171W, strain sec66, stronger effect = lower value 1.03 | locus YBR229C, strain ROT2, stronger effect = lower value 0.998 | locus YBR231C, strain swc5, stronger effect = lower value 1.02 | locus YBR279W, strain paf1, stronger effect = lower value 1.02 | locus YCL011C, strain gbp2, stronger effect = lower value 1.03 | locus YCL016C, strain dcc1, stronger effect = lower value 1.02 | locus YCL029C, strain bik1, stronger effect = lower value 1 | locus YCL061C, strain MRC1, stronger effect = lower value 1.02 | locus YCL069W, strain vba3, stronger effect = lower value 1.01 | locus YCR088W, strain abp1, stronger effect = lower value 1.02 | locus YDL005C, strain med2, stronger effect = lower value 1.02 | locus YDL035C, strain GPR1, stronger effect = lower value 0.993 | locus YDL040C, strain nat1, stronger effect = lower value 1.01 | locus YDL074C, strain BRE1, stronger effect = lower value 1.04 | locus YDL101C, strain DUN1, stronger effect = lower value 1.01 | locus YDL134C, strain PPH21, stronger effect = lower value 0.991 | locus YDL185W, strain tfp1, stronger effect = lower value 1 | locus YDL192W, strain arf1, stronger effect = lower value 0.99 | locus YDR001C, strain nth1, stronger effect = lower value 1.01 | locus YDR069C, strain doa4, stronger effect = lower value 1.04 | locus YDR101C, strain arx1, stronger effect = lower value 1.01 | locus YDR137W, strain rgp1, stronger effect = lower value 1.08 | locus YDR150W, strain NUM1, stronger effect = lower value 0.978 | locus YDR159W, strain sac3, stronger effect = lower value 1.05 | locus YDR162C, strain NBP2, stronger effect = lower value 0.986 | locus YDR195W, strain ref2 1.05 | locus YDR297W, strain sur2, stronger effect = lower value 1.02 | locus YDR318W, strain mcm21, stronger effect = lower value 0.991 | locus YDR334W, strain swr1, stronger effect = lower value 1.02 | locus YDR335W, strain msn5, stronger effect = lower value 1.02 | locus YDR388W, stronger effect = lower value 0.994 | locus YDR392W, strain spt3, stronger effect = lower value 0.971 | locus YDR502C, strain sam2, stronger effect = lower value 1.01 | locus YEL003W, strain gim4, stronger effect = lower value 1.04 | locus YEL037C, strain rad23, stronger effect = lower value 1.02 | locus YEL061C, strain CIN8 (second series), stronger effect = lower value 1.03 | locus YEL061C, strain CIN8, stronger effect = lower value 0.999 | locus YER015W, strain faa2, stronger effect = lower value 1.02 | locus YER016W, strain bim1, stronger effect = lower value 1.01 | locus YER110C, stronger effect = lower value 1 | locus YER111C, strain swi4, stronger effect = lower value 1.03 | locus YER155C, strain BEM2 (second series), stronger effect = lower value 1.03 | locus YER155C, strain BEM2, stronger effect = lower value 0.994 | locus YER167W, strain BCK2, stronger effect = lower value 0.977 | locus YFR010W, strain ubp6, stronger effect = lower value 1.03 | locus YGL078C, strain dbp3, stronger effect = lower value 0.998 | locus YGL086W, strain mad1, stronger effect = lower value 1.02 | locus YGL167C, strain pmr1, stronger effect = lower value 1.03 | locus YGL173C, strain kem1, stronger effect = lower value 1.04 | locus YGL227W, strain vid30, stronger effect = lower value 1.03 | locus YGL240W, strain doc1, stronger effect = lower value 1.04 | locus YGL248W, strain PDE1, stronger effect = lower value 0.998 | locus YGL253W, strain hxk2, stronger effect = lower value 1.02 | locus YGR135W, strain pre9, stronger effect = lower value 0.994 | locus YGR252W, strain gcn5, stronger effect = lower value 1.02 | locus YHR013C, strain ard1, stronger effect = lower value 1.02 | locus YHR027C, strain rpn1, stronger effect = lower value 1.02 | locus YHR030C, strain SLT2, stronger effect = lower value 1 and 0.985 | locus YHR079C, strain IRE1 (second series), stronger effect = lower value 0.999 | locus YHR079C, strain IRE1, stronger effect = lower value 0.983 | locus YHR094C, strain hxt1, stronger effect = lower value 1 | locus YHR129C, strain ARP1, stronger effect = lower value 1.01 | locus YHR142W, strain chs7, stronger effect = lower value 1.03 | locus YHR200W, strain rpn10, stronger effect = lower value 0.993 | locus YIL066C, strain RNR3, stronger effect = lower value 0.983 | locus YIL073C, strain SPO22, stronger effect = lower value 0.998 | locus YIL125W, strain kgd1, stronger effect = lower value 0.997 | locus YIR030C, strain dcg1, stronger effect = lower value 1.01 | locus YJL092W, strain hpr5, stronger effect = lower value 1.02 | locus YJL095W, strain BCK1 (second series), stronger effect = lower value 1.01 | locus YJL095W, strain BCK1, stronger effect = lower value 1.05 and 0.999 | locus YJL115W, strain asf1, stronger effect = lower value 1.02 | locus YJL129C, strain trk1, stronger effect = lower value 1.05 | locus YJL134W, strain LCB3, stronger effect = lower value 0.993 | locus YJL154C, strain vps35, stronger effect = lower value 1.01 | locus YJL164C, strain tpk1, stronger effect = lower value 1 | locus YJL166W, strain qcr8, stronger effect = lower value 1.04 | locus YJL168C, strain set2, stronger effect = lower value 0.997 | locus YJL187C, strain SWE1 (second series), stronger effect = lower value 1.02 | locus YJL187C, strain SWE1, stronger effect = lower value 1.02 | locus YJR043C, strain POL32, stronger effect = lower value 0.981 | locus YJR066W, strain TOR1, stronger effect = lower value 0.963 | locus YKL009W, strain mrt4, stronger effect = lower value 1.05 | locus YKL068W, stronger effect = lower value 0.993 | locus YKL085W, strain MDH1 (second series), stronger effect = lower value 0.986 | locus YKL085W, strain MDH1, stronger effect = lower value 0.986 | locus YKL160W, strain elf1, stronger effect = lower value 1.03 | locus YKL190W, strain CNB1, stronger effect = lower value 1.01 | locus YKR001C, strain vps1, stronger effect = lower value 0.987 | locus YKR026C, strain gcn3, stronger effect = lower value 0.995 | locus YKR091W, strain srl3, stronger effect = lower value 1.02 | locus YLL001W, strain dnm1, stronger effect = lower value 1.01 | locus YLL026W, stronger effect = lower value 1.02 | locus YLL041C, strain sdh2, stronger effect = lower value 1.02 | locus YLR027C, strain aat2, stronger effect = lower value 1.01 | locus YLR039C, strain RIC1, stronger effect = lower value 1.02 | locus YLR058C, strain SHM2, stronger effect = lower value 0.998 | locus YLR102C, strain apc9, stronger effect = lower value 1 | locus YLR113W, strain HOG1, stronger effect = lower value 0.981 | locus YLR221C, strain rsa3, stronger effect = lower value 1.04 | locus YLR258W, strain gsy2, stronger effect = lower value 1.03 | locus YLR262C, strain YPT6 (second series), stronger effect = lower value 1.07 | locus YLR262C, strain YPT6, stronger effect = lower value 1.07 | locus YLR268W, strain sec22, stronger effect = lower value 1.05 | locus YLR320W, strain mms22, stronger effect = lower value 1.04 | locus YLR330W, strain CHS5, stronger effect = lower value 0.988 | locus YLR342W, strain FKS1 (second series), stronger effect = lower value 1 | locus YLR342W, strain FKS1, stronger effect = lower value 1.02 | locus YLR357W, strain rsc2, stronger effect = lower value 1.06 | locus YLR370C, strain arc18, stronger effect = lower value 1.02 | locus YLR371W, strain rom2, stronger effect = lower value 1.01 | locus YLR384C, strain iki3, stronger effect = lower value 1.01 | locus YLR418C, strain cdc73, stronger effect = lower value 0.967 | locus YML016C, strain PPZ1, stronger effect = lower value 1.01 | locus YML032C, strain rad52, stronger effect = lower value 0.957 | locus YML120C, strain ndi1, stronger effect = lower value 1.03 | locus YML124C, strain tub3, stronger effect = lower value 0.992 | locus YMR058W, strain fet3, stronger effect = lower value 1.02 | locus YMR078C, strain ctf18, stronger effect = lower value 1 | locus YMR125W, strain sto1, stronger effect = lower value 1.04 | locus YMR129W, stronger effect = lower value 1.03 | locus YMR205C, strain PFK2, stronger effect = lower value 1.08 | locus YMR223W, strain ubp8, stronger effect = lower value 0.999 | locus YMR231W, strain pep5, stronger effect = lower value 1.01 | locus YMR307W, strain GAS1, stronger effect = lower value 0.981 | locus YNL067W, strain RPL9B, stronger effect = lower value 1.03 | locus YNL071W, strain lat1, stronger effect = lower value 1.02 | locus YNL183C, strain NPR1, stronger effect = lower value 0.972 | locus YNL209W, strain ssb2, stronger effect = lower value 1.03 | locus YNL233W, strain BNI4, stronger effect = lower value 1.03 | locus YNL248C, strain rpa49, stronger effect = lower value 1.04 | locus YNL250W, strain rad50, stronger effect = lower value 0.988 | locus YNL271C, strain bni1, stronger effect = lower value 0.996 | locus YNL298W, strain CLA4, stronger effect = lower value 1.01 | locus YNL307C, strain MCK1, stronger effect = lower value 1 | locus YNL322C, strain KRE1 (second series), stronger effect = lower value 1.03 | locus YNL322C, strain KRE1, stronger effect = lower value 0.986 | locus YNR049C, strain mso1, stronger effect = lower value 1.02 | locus YNR052C, strain pop2, stronger effect = lower value 0.993 | locus YOL006C, strain TOP1, stronger effect = lower value 1.02 | locus YOL012C, strain htz1 0.701 | locus YOL147C, strain pex11, stronger effect = lower value 0.994 | locus YOR001W, strain rrp6, stronger effect = lower value 1.03 | locus YOR061W, strain CKA2, stronger effect = lower value 0.995 | locus YOR069W, strain VPS5, stronger effect = lower value 0.996 | locus YOR070C, strain gyp1, stronger effect = lower value 1.01 | locus YOR080W, strain dia2, stronger effect = lower value 1.04 | locus YOR083W, strain WHI5, stronger effect = lower value 1.03 | locus YOR106W, strain vam3, stronger effect = lower value 1.07 | locus YOR136W, strain idh2, stronger effect = lower value 1 | locus YOR144C, strain elg1, stronger effect = lower value 0.997 | locus YOR184W, strain ser1, stronger effect = lower value 0.994 | locus YOR231W, strain MKK1, stronger effect = lower value 0.979 | locus YOR265W, strain rbl2, stronger effect = lower value 1.02 | locus YOR270C, strain vph1, stronger effect = lower value 1.1 | locus YOR290C, strain snf2, stronger effect = lower value 0.995 | locus YOR316C, strain cot1, stronger effect = lower value 0.998 | locus YPL051W, strain arl3, stronger effect = lower value 1.02 | locus YPL055C, strain LGE1, stronger effect = lower value 1.01 | locus YPL078C, strain atp4, stronger effect = lower value 1.02 | locus YPL106C, strain sse1, stronger effect = lower value 1.06 | locus YPL240C, strain hsp82, stronger effect = lower value 1.04 | locus YPL256C, strain CLN2, stronger effect = lower value 0.976 | locus YPR119W, strain clb2, stronger effect = lower value 0.991 | locus YPR141C, strain kar3, stronger effect = lower value 0.989 | locus YPR163C, strain tif3, stronger effect = lower value 1 | locus YPR167C, strain met16, stronger effect = lower value 0.989 | strain wtn01, stronger effect = lower value 1.03
